Test results published in PubChem BioAssay AID1445 (SRMLSC, 2008).
Among all 220,000 compounds or so, about 910 (0.41%) were called active. For the sample, actives were picked, then their nearest neighbours and some compounds at random. Results with a measured potency or affinity are listed apart. Values without a mark were called inactive.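 Rule for the calls: active = primary inhibition above the hit cutoff, then over 50% inhibition at one or more dose response concentrations (cut at about 23% in these data, passing the limit was not always enough); inconclusive = conflicting primary data, or primary hits not chosen for dose response; inactive = low primary inhibition, or under 50% at every dose.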

Each compound was assayed against Aminopeptidase N (Plasmodium falciparum (isolate 3D7)) (UniProt O96935) (assay: P. falciparum M1AAP inhibitors, biochemical, fluorogenic H-Leu-NHMec substrate, 1536-well (AID 1445;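 note: plate controls were DMSO full reaction for no effect and no enzyme background for full effect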)). Conditions: recombinant M1AAP, H-Leu-NHMec fluorogenic kinetic assay; at 30 µM, hits give high values unless noted.
Sequence of Aminopeptidase N (Plasmodium falciparum (isolate 3D7)) (O96935 whole entry, looked up): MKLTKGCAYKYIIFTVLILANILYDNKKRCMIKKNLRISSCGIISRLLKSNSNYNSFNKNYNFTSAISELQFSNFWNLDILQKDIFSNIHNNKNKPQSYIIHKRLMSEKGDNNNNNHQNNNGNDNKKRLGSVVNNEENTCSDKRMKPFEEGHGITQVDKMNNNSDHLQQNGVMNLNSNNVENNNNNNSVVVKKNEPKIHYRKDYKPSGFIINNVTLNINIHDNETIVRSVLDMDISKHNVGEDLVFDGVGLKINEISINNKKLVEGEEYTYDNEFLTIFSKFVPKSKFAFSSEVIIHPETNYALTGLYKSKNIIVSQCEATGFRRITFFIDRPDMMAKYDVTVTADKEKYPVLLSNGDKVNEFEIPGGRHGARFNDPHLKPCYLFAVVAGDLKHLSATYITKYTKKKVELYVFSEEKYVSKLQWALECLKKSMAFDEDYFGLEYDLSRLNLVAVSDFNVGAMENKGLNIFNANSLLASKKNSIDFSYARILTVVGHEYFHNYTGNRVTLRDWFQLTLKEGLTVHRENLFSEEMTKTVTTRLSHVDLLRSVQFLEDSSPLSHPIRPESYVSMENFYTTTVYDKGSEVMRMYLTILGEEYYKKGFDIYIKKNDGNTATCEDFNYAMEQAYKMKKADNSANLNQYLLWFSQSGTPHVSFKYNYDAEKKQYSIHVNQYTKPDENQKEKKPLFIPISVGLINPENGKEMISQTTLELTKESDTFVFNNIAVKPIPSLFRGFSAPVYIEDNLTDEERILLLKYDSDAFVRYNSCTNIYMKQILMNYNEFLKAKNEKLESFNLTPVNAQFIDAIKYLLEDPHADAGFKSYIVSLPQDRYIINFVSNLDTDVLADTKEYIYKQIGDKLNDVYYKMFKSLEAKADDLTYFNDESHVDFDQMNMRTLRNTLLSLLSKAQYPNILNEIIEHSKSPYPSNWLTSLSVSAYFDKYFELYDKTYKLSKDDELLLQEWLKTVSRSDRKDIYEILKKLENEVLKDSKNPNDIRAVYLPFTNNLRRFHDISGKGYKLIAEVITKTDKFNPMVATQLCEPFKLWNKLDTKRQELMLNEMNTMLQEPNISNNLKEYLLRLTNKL

| Compound | inhibition |
| --- | --- |
| COc1ccc2c(c1)C(=O)N(c1ccccc1OC)C(=O)C2(C)C | 11.7% |
| CCOC(=O)c1sc2nccc(N(C)C)c2c1N=CN(C)C | 6.88% |
| COc1cc(/C=N/N=C2/NC(=O)C(CC(=O)O)S2)ccc1OCc1ccc(Cl)cc1 (stereo unspecified) | 21.8% |
| O=C(Nc1ccc2nc(-c3ccccn3)[nH]c2c1)C1CCCCC1 | -0.77% |
| Cc1nnc(SCC(=O)Nc2sc3c(c2C(N)=O)CCCC3)[nH]c1=O | 11.5% |
| O=C(CNC(=O)c1ccccc1Br)N/N=C/c1ccccc1O | -1.99% |
| Cc1ccc(C(=O)/C=C2/NC(=O)CS2)cc1 | 17.7% |
| CCc1cc(=O)oc2cc(C)c(CN3CCCC(C)C3)c(O)c12 (stereo unspecified) | 2.92% |
| CCOc1ccc(C(=O)NC(=S)Nc2cccnc2)cc1[N+](=O)[O-] | 6.68% |
| O=C(Nc1ccccc1)c1ccc2nc(-c3ccco3)c(-c3ccco3)nc2c1 | 13.6% |
| CCN(CC)CCCNC(=O)c1ccc(N2CCCCC2)c(NS(=O)(=O)c2ccc(C)cc2)c1 | -3.11% |
| CCOC(=O)c1cc(-c2cccc([N+](=O)[O-])c2)on1 | 7.98% |
| CCN(CC)CCCN1C(=O)c2oc3ccccc3c(=O)c2C1c1cccs1 (stereo unspecified) | 23.3% (active) |
| COc1ccc(-c2nnn(CC(=O)N(CC(=O)NCCC(C)C)Cc3cccs3)n2)cc1OC | 13.8% |
| Nc1nc(CSc2ncccn2)nc(Nc2ccccc2)n1 | -3.84% |
| O=C(COC(=O)CCSc1ccc(Cl)cc1)NCCc1ccccc1 | -5.52% |
| Cc1ccc(OCC(=O)Nc2ccccc2-c2ccccc2NC(=O)COc2ccc(C)cc2)cc1 | 3.53% |
| O=C(O)CC1S/C(=N\N=C2CCCCCCC2)N(c2ccccc2)C1=O (stereo unspecified) | 7.68% |
| CCOc1cc(/C=C2\N=C(SCC)SC2=O)cc([N+](=O)[O-])c1OC(C)=O | 60.6% (active) |
| O=C(COC(=O)/C=C/c1ccc(S(=O)(=O)N2CCOCC2)cc1)NCc1ccccc1 | 7.02% |
| CN(C)CCNC(=O)CN1C(=O)COc2ccc(C(C)(C)C)cc21 | 0.77% |
| Cc1nc2c(C)cccn2c1/C(O)=C1\C(=O)C(=O)N(CCN(C)C)C1c1ccccc1 (stereo unspecified) | -2.63% |
| CCOC(Cn1c(SCc2cc(C(C)=O)ccc2OC)nc2ccccc2c1=O)OCC | 2.96% |

| Compound | inhibition |
| --- | --- |
| CC1(CC(=O)N/N=C/c2cc3c(cc2Br)OCO3)OCCO1 | 9.79% |
| CCCCc1cc(=O)oc2cc(OCC(=O)N(CC)CC)c(Cl)cc12 | 6.8% |
| CCOC(=O)c1c(NC(=O)CSc2nnc(C)c(=O)[nH]2)sc(C)c1C | 6.77% |
| OCCNc1nc(OCC(F)(F)F)nc(N2CCN(C34CC5CC(CC(C5)C3)C4)CC2)n1 | 9.11% |
| CN(C)/C=C(\C=O)c1onc(-c2ccccc2Cl)c1C#N | 6.68% |
| O=C(N/N=C(\Cc1ncc[nH]1)c1ccccc1)c1ccccc1 | 19.5% |
| COc1ccc([N+](=O)[O-])cc1N(CC(O)Cn1nnc2ccccc21)S(=O)(=O)c1ccc(C)cc1 (stereo unspecified) | 23.6% (active) |
| COc1ccc(C(C)=O)cc1CSc1nncn1C | 4.42% |
| O=C(NC1CCCCC1)c1ccc(CNc2ccccc2)o1 | 3.72% |
| Cc1cc(C2=CC(C)(c3cc(C)oc3C)Nc3nc(C(F)(F)F)nn32)c(C)o1 (stereo unspecified) | 6.98% |
| O=C(Cn1cc(C(F)(F)F)cc(Cl)c1=O)Nc1cc(S(=O)(=O)N2CCOCC2)ccc1Cl | 7.22% |
| CCCCCCCC[n+]1cccc2c3ccccc3ccc21 | 29.8% |
| CCn1c(Cc2ccc(OC)cc2)nnc1SCC(=O)NC1CCCCC1 | 5.01% |
| Cc1ccc(-c2c(C#N)c(N)n3c(nc4ccccc43)c2C#N)cc1 | 25.5% (active) |
| O=C(CSc1ncc(C(F)(F)F)cc1Cl)NCC1CCCO1 (stereo unspecified) | 0.4% |
| COc1ccc(Nc2cc(Cl)nc(N)n2)cc1 | 4.08% |
| COc1cc(C(=S)N2CCOCC2)cc(OC)c1OC(=O)Cc1ccc(F)cc1 | 7.01% |
| COC(=O)C1=C(C)NC(C)=C(C(=O)OC)C1c1ccc(-c2cccc([N+](=O)[O-])c2)o1 | 7.62% |
| Cc1cccc(C)c1-n1cccc1/C=C1\SC(=S)N(c2cccc(C(=O)O)c2)C1=O | 6.85% |
| Brc1cc2c(cc1C1Nc3ccccc3C3C=CCC31)OCO2 (stereo unspecified) | 6.9% |
| CCCC(=O)NCc1cc(-c2nn(C)c(=O)c3ccccc23)ccc1C | -1.83% |
| Cc1cccc(-n2cc(CN(C)Cc3nccn3C)c(-c3cccc(F)c3)n2)c1 | 4.73% |
| Cc1cc(C)c(S(=O)(=O)Nn2cnnc2)c(C)c1 | -1% |

| Compound | inhibition |
| --- | --- |
| CC1=CCC2C(=O)N(c3ccc(S(N)(=O)=O)cc3)C(=O)C2C1 (stereo unspecified) | 2.35% |
| O=C(COC(=O)Cc1ccc(F)cc1)NCc1ccco1 | 4.03% |
| S=C(Nc1ccc(Br)cc1)N1CCn2cccc2C1c1cccnc1 (stereo unspecified) | 10.1% |
| COC(=O)C1=C(C)N(C)C(=S)NC1c1ccc(OC)cc1OC (stereo unspecified) | 3.74% |
| O=C1C(C2=NC(C(=O)O)C3C(=O)N(c4ccc(Cl)cc4)C(=O)C23)=C(O)c2ccccc21 (stereo unspecified) | 25.7% (active) |
| Cn1nc(C(=O)Nc2sc3c(c2C#N)CCCC3)ccc1=O | 4.41% |
| CC1CC(NC(=O)C2(C)CC2(Cl)Cl)CC(C)(C)C1 (stereo unspecified) | 1.77% |
| CCS(=O)(=O)Nc1ccc(-c2nc3cccnc3s2)cc1 | 11.6% |
| O=C1CCCc2oc3c(cc(NS(=O)(=O)c4ccc5c6c(cccc46)C(=O)N5)c4ccccc43)c21 | 3.6% |
| CCOC(=O)c1cc2c(=O)[nH]ccc2nc1C(F)(F)F | 5.5% |
| Cc1ccc(CN2CCN(C3CSCCSC3)CC2CCO)cc1 (stereo unspecified) | -1.96% |
| Cc1nc(NS(=O)(=O)c2ccccc2)sc1C(=O)NN | 6.77% |
| Cc1cccc(C(=O)Nc2sc(C)c(-c3ccccc3)c2C#N)c1 | 3.54% |
| Cn1c(-c2ccc[nH]c2=O)nc2cc(Cl)ccc21 | 3.43% |
| O=C(CSc1nnc(CCc2nc3ccccc3[nH]2)n1-c1ccccc1)NCc1ccccc1 | -1.21% |
| CCOc1cc(C(N)=O)cc(Br)c1OC | -3.95% |
| CCOC(=O)N(C)OC(=O)Nc1ccc(Cl)c(Cl)c1 | 24% (active) |
| COc1ccc(C(=O)/C(C#N)=N/Nc2cccc([N+](=O)[O-])c2)cc1 | 12.4% |
| O=C(O)CSc1nnc(-c2ccccc2O)n1Cc1ccccc1 | 6.98% |
| COc1ccc(-c2cn(-c3cccc(C)c3)c(=O)[nH]2)cc1OC | 0.73% |
| O=C(CSc1nc2c(c(=O)[nH]1)CCCC2)Nc1ccc(Cl)cc1F | -2.08% |
| O=C(C1CC1)N1CCN(S(=O)(=O)c2ccc3c(c2)OCCO3)CC1 | 2.72% |
| O=C(Nc1ccccc1C(=O)NC(Cc1c[nH]c2ccccc12)C(=O)O)c1ccco1 (stereo unspecified) | 7.54% |

| Compound | inhibition |
| --- | --- |
| CCOC(=O)C(NC(=O)C1CCCN1C(=O)OCc1ccccc1)C(=O)OCC (stereo unspecified) | -8.77% |
| Cc1oc2c(CN3CCCC3)c(O)ccc2c(=O)c1-c1ccc(Br)cc1 | 17.5% |
| Cc1cc(C)n(-c2nc3ccccc3nc2N2CCCCCC2)n1 | 5.75% |
| COCCNc1nnc(SCC(=O)Nc2cc(-c3ccccc3)nn2-c2ccccc2)s1 | 8.39% |
| O=C(c1ccc2c(=O)n3c(nc2c1)CCCCC3)N1CCN(c2ccccc2)CC1 | 7.74% |
| CC1CCCCN1C(=S)NC(=O)c1cccs1 (stereo unspecified) | 13.7% |
| Cc1cc(C)n(-c2nc3ccccc3nc2N2CCCC2)n1 | 7.98% |
| O=C(Nc1nc2ccccc2[nH]1)C1CC(=O)N(c2ccc3c(c2)OCCO3)C1 (stereo unspecified) | -0.34% |
| COc1ccc(C(=O)c2c(C)oc3ccc(O)c(CN4CCOCC4)c23)cc1 | 1.06% |
| COc1ccccc1NS(=O)(=O)c1ccc(O)c(C(=O)OCC(=O)Nc2ccccc2F)c1 | -2.66% |
| COC(=O)COC(=O)c1ccc(-n2nnnc2SC)cc1 | -3% |
| COc1ccc(N/N=C(\C=N\O)C(=O)c2ccc(OC)cc2)cc1 | 24.1% (active) |
| Cc1cccc(OCCOCCSc2ncccn2)c1 | 11.6% |
| Cc1ccc(-c2csc3ncn(CC(=O)N4CCOCC4)c(=O)c23)cc1C | 16.1% |
| CC1CCc2nc3ccc(S(=O)(=O)N4CCC(C(=O)N5CCCCCC5)CC4)cc3c(C(=O)O)c2C1 (stereo unspecified) | 13.6% |
| Cc1nc2ccc(Cl)cc2c(-c2ccccc2)c1CC(=O)O | 14.4% |
| COc1ccc(CCN=C(N)NS(=O)(=O)c2ccccc2)cc1OC | 0.37% |
| CC1(CC(=O)N/N=C/c2cc(Br)c(O)cc2O)OCCO1 | 31.5% (active) |
| Cc1cccc(C(=O)Oc2ccc(/C=N/NC(=O)c3ccccc3O)cc2)c1 | 3.44% |
| COC(=O)CSC1=C(C#N)C(c2ccccc2)CC(=O)N1 (stereo unspecified) | 1.02% |
| COc1ccccc1N1C(=O)c2ccc(C(=O)Nc3nccs3)cc2C1=O | 7.44% |
| C[C@H](NC(=O)c1nc[nH]c1C(=O)NCCCCCNC(=O)OC(C)(C)C)C(=O)OC(C)(C)C | -4.42% |
